This is a sample that favours compounds with a hit; in the whole collection about 2.9% have one here.
GRK2 aptamer HTS – blocks RNA aptamer binding to human GRK2; 330,000 compounds, 0.59% hits; bead flow cytometry, FAM-aptamer displacement from GRK2; inhibition of aptamer binding, % at 10 µM; AID 488847; P25098;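 active = inhibition of aptamer binding above 40%, roughly 3 SD of noise, on plates passing a quality check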;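 also: median bead fluorescence of bound FAM aptamer so fluorescent compounds give negative values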
MEKK3 PB1 HTS – modulators (inhibitors or enhancers) of MEK5 binding to human MEKK3 PB1 domain | Q99759 | bead-based flow cytometry, Alexa488-MEK5 binding to MEKK3; actives lie on both sides; 0 = blocked by unlabeled MEK5, 100 = vehicle | binding response (% of control), % at 10 µM | 290,000 compounds, 1.4% hits;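 active = binding response more than 3 SD above or below the average of its plate-row segment, actives on both sides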;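 also: Alexa488 bead fluorescence after subtracting the streptavidin-only scavenger bead signal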
Target sequence (Q99759 whole entry, looked up, the tested form may be a part): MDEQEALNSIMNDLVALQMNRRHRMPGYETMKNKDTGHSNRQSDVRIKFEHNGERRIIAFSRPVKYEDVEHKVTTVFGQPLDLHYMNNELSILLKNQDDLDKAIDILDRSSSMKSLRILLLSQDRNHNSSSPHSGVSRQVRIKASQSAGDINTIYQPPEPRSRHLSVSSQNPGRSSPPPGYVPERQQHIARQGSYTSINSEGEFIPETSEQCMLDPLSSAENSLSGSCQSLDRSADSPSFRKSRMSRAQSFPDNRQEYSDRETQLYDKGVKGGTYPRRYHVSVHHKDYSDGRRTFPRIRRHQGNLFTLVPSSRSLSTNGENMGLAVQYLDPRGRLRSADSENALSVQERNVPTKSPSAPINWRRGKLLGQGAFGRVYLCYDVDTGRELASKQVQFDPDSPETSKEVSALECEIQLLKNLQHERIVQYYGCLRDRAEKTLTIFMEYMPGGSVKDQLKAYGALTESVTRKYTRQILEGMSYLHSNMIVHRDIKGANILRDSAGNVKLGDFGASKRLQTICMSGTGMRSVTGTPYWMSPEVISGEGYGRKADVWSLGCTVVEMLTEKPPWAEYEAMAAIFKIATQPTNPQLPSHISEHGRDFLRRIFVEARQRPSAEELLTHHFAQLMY
MEKK2wt PB1 HTS – raises or lowers MEK5 binding to wildtype human MEKK2 PB1 domain | Q9Y2U5 | AID 1531 | 290,000 compounds, 1.1% hits | bead flow cytometry, Alexa488-MEK5 binding to MEKK2 WT; actives lie on both sides | binding response (% of control), % at 10 µM; in the data active = binding response below about 67% or above about 130%
Beta2AR agonist – agonists of human beta-2 adrenergic receptor inducing internalization | AID 504454 | response, % (no concentration beside the values) | 340,000 compounds, 0.43% hits | Am2.2-beta2AR cells, FAP receptor internalization, flow cytometry;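 active = response above a set limit, near 3 SD of response in nonfluorescent compounds, cut at about 42% in these data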
MEKK2mut PB1 HTS – signal of MEK5 binding to mutant human MEKK2 PB1 domain | bead flow cytometry, Alexa488-MEK5 binding to MEKK2 mutant | percent response, % at 10 µM | 290,000 compounds, 0.35% hits; in the data active = percent response above about 24%, passing the limit was not always enough
MEKK2wt confirm – raises or lowers MEK5 binding to wildtype human MEKK2, retest | binding response (% of control), % at 10 µM | 5,900 compounds, 2.4% hits | AID 1892 | shares compounds with MEKK3 PB1 HTS | bead flow cytometry, Alexa488-MEK5 binding to MEKK2 WT; actives lie on both sides; in the data active = binding response below about 16% or above about 210%; inactive = in between
MEKK2mut confirm – signal of MEK5 binding to mutant human MEKK2, retest | shares compounds with MEKK3 PB1 HTS | AID 1893 | percent response, % at 10 µM | bead flow cytometry, Alexa488-MEK5 binding to MEKK2 mutant | 5,900 compounds, 2% hits; in the data active = percent response mostly above about 71%, no sharp cut-off; inactive = mostly below about 38%;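 also: higher means compound restores mutant binding toward wildtype level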
MEKK3-MEK5 inh – MEKK3-MEK5 PB1 inhibition, single concentration confirmation. shares compounds with MEKK3 PB1 HTS. bead flow cytometry, Alexa488-MEK5 binding to MEKK3; stronger effect = lower value. binding response (% of control), % at 10 µM. 5,900 compounds, 1.8% hits. AID 1894;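 active = binding response below 72% of control, or above a set upper limit, though filed actives all read lower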;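 also: 100% = DMSO only wells and 0% = binding blocked by excess unlabeled MEK5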
Numbers without * were called inactive; / = no result given; [ ] = another dose, or the depositor's remark.

SMILES | GRK2 aptamer HTS | MEKK3 PB1 HTS | MEKK2wt PB1 HTS | Beta2AR agonist | MEKK2mut PB1 HTS | MEKK2wt confirm | MEKK2mut confirm | MEKK3-MEK5 inh
COc1ccc(/C=C/CN2CCCC(C(=O)c3ccc(OC)c(F)c3)C2)cc1 (configuration not stated) | 1.0 | 105.0 | 140.0* | 10.3 | 20.0 | 126.0 | 11.0 | 104.0
Cc1noc(C)c1C(=O)OCC(=O)NC(=O)NC12CC3CC(CC(C3)C1)C2 | 0.0 | 99.0 | 97.0 | -4.6 | 0.0 | / | / | /
COC(=O)CCCC1=CC2=C(c3ccccc3)C(=O)C(C)(OC(=O)C3CCCC3)C(=O)C2=CN1c1ccccc1 (configuration not stated) | 0.0 | 128.0* | 154.0* | -4.9 | 1.0 | 87.0 | -5.0 | 94.0
CC(C(=O)NCc1ccco1)n1ccc2cc(S(=O)(=O)N3CCCCC3)ccc21 (configuration not stated) | 1.0 | 102.0 | 103.0 | 10.2 | 4.0 | / | / | /
CCC(C)Sc1ccc([C@H]2N[C@@](Cc3ccccc3)(C(=O)OC)[C@H]3C(=O)N(C)C(=O)[C@@H]23)cc1 (some centres not stated) | 0.0 | / | / | -3.6 | / | / | / | /
CC(C)(C)S(=O)(=O)N1C[C@@H]2C(=CC[C@H]3C(=O)N(c4ccccc4)C(=O)[C@@H]23)[C@@H]1CCO | / | / | / | 1.3 | / | / | / | /
CCCCNc1c([N+](=O)[O-])cc(C(=O)O)cc1[N+](=O)[O-] | 0.0 | 138.0* | 107.0 | 0.9 | 0.0 | 103.0 | 1.0 | 102.0
O=C(COc1ccc2ccccc2c1)Nc1cccc(C(=O)Nc2ccccc2C(=O)O)c1 | 10.0 | 114.0 | 91.0 | 2.8 | -1.0 | / | / | /
COc1ccc(OC)c(CCNC(=O)c2ccccc2NC(=O)C2=C(C)OCCS2)c1 | 0.0 | 104.0 | 99.0 | 7.1 | -3.0 | / | / | /
CCCCC(=O)Nc1ccc(C(=O)NNC(=S)NC(=O)c2ccco2)cc1 | 0.0 | 102.0 | 103.0 | -9.7 | 2.0 | / | / | /
Cn1c(=O)c2ncn(CC(=O)N/N=C/c3ccco3)c2n(C)c1=O | 2.0 | 140.0* | 108.0 | 2.2 | 0.0 | 110.0 | 2.0 | 101.0
O=C(CN1CCN(S(=O)(=O)c2ccc(Cl)cc2)CC1)N1CCCC1 | / | / | / | -4.4 | / | / | / | /
N#C/C(C(N)=O)=C1/SC=C(c2ccccc2)N1c1ccccc1 | 1.0 | 107.0 | 96.0 | 2.3 | 20.0 | / | / | /
CCN(CC)S(=O)(=O)c1ccc(NC(=S)NC(=O)CC(C)C)cc1 | 0.0 | 105.0 | 100.0 | -5.9 | -3.0 | / | / | /
O=C(N/N=C/c1ccc([N+](=O)[O-])o1)c1cn(-c2ccccc2)nc1-c1ccccc1 | 0.0 | 139.0* | 104.0 | 8.9 | 0.0 | 102.0 | 9.0 | 108.0
Cc1ccc(C(C(=O)NC2CCCC2)N(Cc2ccc(F)cc2)C(=O)c2csnn2)o1 (configuration not stated) | 1.0 | 3.0*[inhibitor] | 3.0*[inhibitor] | -3.2 | -16.0 | 96.0 | -9.0 | 96.0
O=C(NC1CCS(=O)(=O)C1)/C(=C\c1ccccc1)NC(=O)c1ccccc1 (configuration not stated) | 1.0 | 147.0* | 108.0 | -5.6 | 0.0 | 105.0 | 7.0 | 106.0
Cc1ccc(CN2C3CCCC2CC(NC(=O)c2ccc(C)cc2)C3)cc1 (configuration not stated) | 0.0 | 144.0* | 200.0* | -0.3 | 52.0* | 116.0 | 18.0 | 101.0
CCS(=O)(=O)N1CCC(C(=O)NCCC2=CCCCC2)CC1 | 1.0 | 73.0*[inhibitor] | 79.0 | 2.5 | -6.0 | 96.0 | -3.0 | 100.0
CC[n+]1c(/C=C/N(C)c2ccccc2)n(-c2ccccc2)c2ccc(-c3nc4ccccc4s3)cc21 | 0.0 | 112.0 | 328.0* | 22.9 | 140.0* | 262.0* | 117.0* | 115.0
Cc1cccc(COCCN2CCN(S(=O)(=O)c3ccccc3)CCC2=O)c1 | 4.0 | 105.0 | 107.0 | -2.4 | 5.0 | / | / | /
N=C(N)SCc1nc2ccccc2c(=O)n1-c1ccccc1Cl | 0.0 | 135.0* | 128.0 | 1.7 | 10.0 | 100.0 | 2.0 | 102.0
CCn1ncc(C2=NOC(C(=O)Nc3ccc4c(c3)OCO4)C2)c1C (configuration not stated) | 2.0 | 2.0*[inhibitor] | 1.0*[inhibitor] | 5.2 | -41.0 | 101.0 | -2.0 | 105.0

Assay outcomes from PubChem.
